# Article PMC5540273 (PLoS ONE, 2017)
# Read-outs that look alike come from different tables or passages of the source.
# Columns and labels:
# CTK = test system: T1, CTK; conditions: concentration: 1 μM, replicates: in singlicate; n = 1
# T1 construct: gene MATK
# DAPK1 = conditions: concentration: 1 μM, replicates: in singlicate; n = 1
# DAPK2 = conditions: concentration: 1 μM, replicates: in singlicate; n = 1
# DAPK3 = conditions: concentration: 1 μM, replicates: in singlicate; n = 1
# DCAMKL1 = test system: T2, DCAMKL1; conditions: concentration: 1 μM, replicates: in singlicate; n = 1
# T2 construct: gene DCLK1
# DCAMKL2 = test system: T3, DCAMKL2; conditions: concentration: 1 μM, replicates: in singlicate; n = 1
# T3 construct: gene DCLK2
# DCAMKL3 = test system: T4, DCAMKL3; conditions: concentration: 1 μM, replicates: in singlicate; n = 1
# T4 construct: gene DCLK3
# DDR1 = conditions: concentration: 1 μM, replicates: in singlicate; n = 1
# DDR2 = conditions: concentration: 1 μM, replicates: in singlicate; n = 1
# DLK = test system: T5, DLK; conditions: concentration: 1 μM, replicates: in singlicate; n = 1
# T5 construct: gene MAP3K12
# DMPK2 = test system: T6, DMPK2; conditions: concentration: 1 μM, replicates: in singlicate; n = 1
# T6 construct: gene CDC42BPG
# DMPK = conditions: concentration: 1 μM, replicates: in singlicate; n = 1
# DRAK1 = test system: T7, DRAK1; conditions: concentration: 1 μM, replicates: in singlicate; n = 1
# T7 construct: gene STK17A
# DRAK2 = test system: T8, DRAK2; conditions: concentration: 1 μM, replicates: in singlicate; n = 1
# T8 construct: gene STK17B
# DYRK1A = conditions: concentration: 1 μM, replicates: in singlicate; n = 1
# DYRK1B = conditions: n = 1
# DYRK2 = conditions: concentration: 1 μM, replicates: in singlicate; n = 1
# EGFR = conditions: concentration: 1 μM, replicates: in singlicate; n = 1
# EIF2AK1 = conditions: concentration: 1 μM, replicates: in singlicate; n = 1
# EPHA1 = conditions: concentration: 1 μM, replicates: in singlicate; n = 1
# [1] = concentration: 1 μM, replicates: in singlicate
# 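Further: KINOMEscan kinase panel screen.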
compound,measurement,setting,value
Cc1ccc(-c2nc(Nc3ccncc3)c3ccccc3n2)s1 [GSK189015],%Inh,CTK,8%
same,%Inh,DAPK1,11%
same,%Inh,DAPK2,0%
same,%Inh,DAPK3,10%
same,%Inh,DCAMKL1,17%
same,%Inh,DCAMKL2,30%
same,%Inh,DCAMKL3,15%
same,%Inh,DDR1,61%
same,%Inh,DDR2,2%
same,%Inh,DLK,0%
same,%Inh,DMPK2,13%
same,%Inh,DMPK,0%
same,%Inh,DRAK1,5%
same,%Inh,DRAK2,0%
same,%Inh,DYRK1A,28%
same,%Inh,DYRK1B; [1],3%
same,%Inh,DYRK2,27%
same,%Inh,EGFR,25%
same,%Inh,EIF2AK1,0%
same,%Inh,EPHA1,16%
Cc1c(Cn2c(C)c(C)n3c(=O)cc(N4CCOCC4)nc23)cccc1C(F)(F)F [GSK2328680],%Inh,CTK,0%
same,%Inh,DAPK1,0%
same,%Inh,DAPK2,0%
same,%Inh,DAPK3,3%
same,%Inh,DCAMKL1,0%
same,%Inh,DCAMKL2,21%
same,%Inh,DCAMKL3,5%
same,%Inh,DDR1,0%
same,%Inh,DDR2,11%
same,%Inh,DLK,14%
same,%Inh,DMPK2,0%
same,%Inh,DMPK,0%
same,%Inh,DRAK1,7%
same,%Inh,DRAK2,0%
same,%Inh,DYRK1A,4%
same,%Inh,DYRK1B; [1],2%
same,%Inh,DYRK2,6%
same,%Inh,EGFR,11%
same,%Inh,EIF2AK1,0%
same,%Inh,EPHA1,20%
Cc1ccc(NC(=O)Nc2ccc(Cl)c(C(F)(F)F)c2)cc1-c1ccc(C(=O)Nc2ccncc2)cc1 [GSK1398470],%Inh,CTK,0%
same,%Inh,DAPK1,8%
same,%Inh,DAPK2,21%
same,%Inh,DAPK3,0%
same,%Inh,DCAMKL1,0%
same,%Inh,DCAMKL2,11%
same,%Inh,DCAMKL3,5%
same,%Inh,DDR1,97.3%
same,%Inh,DDR2,63%
same,%Inh,DLK,0%
same,%Inh,DMPK2,12%
same,%Inh,DMPK,0%
same,%Inh,DRAK1,0%
same,%Inh,DRAK2,0%
same,%Inh,DYRK1A,12%
same,%Inh,DYRK1B; [1],19%
same,%Inh,DYRK2,29%
same,%Inh,EGFR,25%
same,%Inh,EIF2AK1,78%
same,%Inh,EPHA1,6%
COc1ccc(-c2coc3ccc(-c4nnc(C)o4)cc23)cc1,%Inh,CTK,0%
same,%Inh,DAPK1,0%
same,%Inh,DAPK2,1%
same,%Inh,DAPK3,0%
same,%Inh,DCAMKL1,15%
same,%Inh,DCAMKL2,0%
same,%Inh,DCAMKL3,13%
same,%Inh,DDR1,0%
same,%Inh,DDR2,0%
same,%Inh,DLK,0%
same,%Inh,DMPK2,0%
same,%Inh,DMPK,0%
same,%Inh,DRAK1,0%
same,%Inh,DRAK2,0%
same,%Inh,DYRK1A,40%
same,%Inh,DYRK1B; [1],0%
same,%Inh,DYRK2,0%
same,%Inh,EGFR,0%
same,%Inh,EIF2AK1,0%
same,%Inh,EPHA1,0%
Cc1ccc(NC(=O)Nc2ccccc2F)cc1-c1ccc(C(=O)Nc2ccncc2)cc1 [GSK1398477],%Inh,CTK,0%
same,%Inh,DAPK1,0%
same,%Inh,DAPK2,17%
same,%Inh,DAPK3,0%
same,%Inh,DCAMKL1,0%
same,%Inh,DCAMKL2,40%
same,%Inh,DCAMKL3,26%
same,%Inh,DDR1,97%
same,%Inh,DDR2,55%
same,%Inh,DLK,0%
same,%Inh,DMPK2,16%
same,%Inh,DMPK,3%
same,%Inh,DRAK1,1%
same,%Inh,DRAK2,0%
same,%Inh,DYRK1A,26%
same,%Inh,DYRK1B; [1],8%
same,%Inh,DYRK2,17%
same,%Inh,EGFR,24%
same,%Inh,EIF2AK1,0%
same,%Inh,EPHA1,0%
CNC(=O)c1ccc(C)c(-n2c(C)cc(OCc3ccc(F)cc3F)c(Br)c2=O)c1,%Inh,CTK,0%
same,%Inh,DAPK1,0%
same,%Inh,DAPK2,0%
same,%Inh,DAPK3,0%
same,%Inh,DCAMKL1,0%
same,%Inh,DCAMKL2,0%
same,%Inh,DCAMKL3,0%
same,%Inh,DDR1,0%
same,%Inh,DDR2,0%
same,%Inh,DLK,0%
same,%Inh,DMPK2,0%
same,%Inh,DMPK,0%
same,%Inh,DRAK1,1%
same,%Inh,DRAK2,0%
same,%Inh,DYRK1A,0%
same,%Inh,DYRK1B; [1],56%
same,%Inh,DYRK2,0%
same,%Inh,EGFR,0%
same,%Inh,EIF2AK1,0%
same,%Inh,EPHA1,5%
CS(=O)(=O)Cc1ccc(Nc2nccc(-c3c(-c4cccc(NC(=O)C5CCCCC5)c4)nn4ncccc34)n2)cc1 [GSK350559],%Inh,CTK,38%
same,%Inh,DAPK1,0%
same,%Inh,DAPK2,9%
same,%Inh,DAPK3,0%
same,%Inh,DCAMKL1,0%
same,%Inh,DCAMKL2,15%
same,%Inh,DCAMKL3,0%
same,%Inh,DDR1,96.6%
same,%Inh,DDR2,54%
same,%Inh,DLK,41%
same,%Inh,DMPK2,35%
same,%Inh,DMPK,0%
same,%Inh,DRAK1,0%
same,%Inh,DRAK2,0%
same,%Inh,DYRK1A,26%
same,%Inh,DYRK1B; 1 µM,0%
same,%Inh,DYRK2,5%
same,%Inh,EGFR,68%
same,%Inh,EIF2AK1,22%
same,%Inh,EPHA1,6%
CNc1nc(-c2ccc3c(N)n[nH]c3c2)cc(N2C[C@@H](C(=O)NC3CCCCC3)OC[C@H]2C)n1 [GSK2375584],%Inh,CTK,0%
same,%Inh,DAPK1,26%
same,%Inh,DAPK2,34%
same,%Inh,DAPK3,40%
same,%Inh,DCAMKL1,24%
same,%Inh,DCAMKL2,0%
same,%Inh,DCAMKL3,31%
same,%Inh,DDR1,15%
same,%Inh,DDR2,36%
same,%Inh,DLK,37%
same,%Inh,DMPK2,11%
same,%Inh,DMPK,0%
same,%Inh,DRAK1,39%
same,%Inh,DRAK2,2%
same,%Inh,DYRK1A,7%
same,%Inh,DYRK1B; [1],0%
same,%Inh,DYRK2,0%
same,%Inh,EGFR,24%
same,%Inh,EIF2AK1,0%
same,%Inh,EPHA1,14%
O=C1NC(=O)C(c2ccc(Cl)cc2)=C1Nc1cccc(Cl)c1 [SB-317651],%Inh,CTK,16%
same,%Inh,DAPK1,8%
same,%Inh,DAPK2,0%
same,%Inh,DAPK3,18%
same,%Inh,DCAMKL1,18%
same,%Inh,DCAMKL2,0%
same,%Inh,DCAMKL3,17%
same,%Inh,DDR1,0%
same,%Inh,DDR2,16%
same,%Inh,DLK,16%
same,%Inh,DMPK2,0%
same,%Inh,DMPK,0%
same,%Inh,DRAK1,4%
same,%Inh,DRAK2,0%
same,%Inh,DYRK1A,15%
same,%Inh,DYRK1B; [1],52%
same,%Inh,DYRK2,1%
same,%Inh,EGFR,20%
same,%Inh,EIF2AK1,4%
same,%Inh,EPHA1,0%
Cn1cncc1-c1cc2c(Nc3ccc(OCc4ccccc4)cc3)ncnc2cn1 [GW281179],%Inh,CTK,0%
same,%Inh,DAPK1,0%
same,%Inh,DAPK2,0%
same,%Inh,DAPK3,7%
same,%Inh,DCAMKL1,20%
same,%Inh,DCAMKL2,14%
same,%Inh,DCAMKL3,0%
same,%Inh,DDR1,9%
same,%Inh,DDR2,0%
same,%Inh,DLK,27%
same,%Inh,DMPK2,0%
same,%Inh,DMPK,0%
same,%Inh,DRAK1,93%
same,%Inh,DRAK2,5%
same,%Inh,DYRK1A,19%
same,%Inh,DYRK1B; [1],21%
same,%Inh,DYRK2,3%
same,%Inh,EGFR,100%
same,%Inh,EIF2AK1,0%
same,%Inh,EPHA1,14%
